# Source: PubChem BioAssay (Tox21)
# Results filed as inconclusive are left out. Unmarked numbers belong to inactive results. Active and inactive are the calls of the source. Calls come from the whole dose curve; as a rule, active = well fitted cell-killing curve with a large enough effect in the repeat runs; inconclusive = weak or mixed curves, or effect the other way; inactive = no such curve, though single readings can be large or run the other way.
# Assay: qHTS assay to identify small molecule antagonists of the vitamin D receptor (VDR) signaling pathway - cell viability counter screen (AID 743225); note: nearly all actives have a fitted effect of over 50% in size
# Conditions: VDR-bla HEK293T viability, CellTiter-Glo luminescence, 16 h; series mostly up to 61 µM; viability change, negative = cytotoxic: at the top concentration
# Source text: U.S. Tox21 Program National Center for Advancing Translational Sciences [NCATS] NIH Chemical Genomics Center [NCGC] U.S. Environmental Protection Agency [EPA] National Institutes of Environmental Health Sciences [NIEHS] National Toxicology Program [NTP] U.S. Food and Drug Administration [FDA] Tox21 Assay Overview: The vitamin D receptor (VDR), a member of nuclear hormone receptor superfamily, plays a critical role in calcium homeostasis and bone metabolism. It is also involved in cell differentiation and growth, and thrombogenicity. To identify the compounds that inhibit VDR signaling, the VDR-UAS-bla HEK 293T cell line (Invitrogen, Carlsbad, CA, USA) containing a beta-lactamase reporter gene under the control of an upstream activator sequence (UAS) was used to screen the Tox21 10K compound library. The cytotoxicity of the Tox21 compound library against the VDR-bla cell line was tested in parallel by measuring the cell viability using CellTiter-Glo assay (Promega, Madison, WI) in the same wells.
# Tox21 Assay Protocol Summary: VDR-bla cells were dispensed at 2,000 cells/5 uL of assay medium per well into black wall/clear-bottom 1536-well plates using a Multidrop Combi (Thermo Fisher Scientific, Waltham, MA) dispenser. After the assay plates were incubated at a 37C and 5% CO2 for 4 h, 23 nL of compounds dissolved in DMSO, positive controls or DMSO only was transferred to the assay plate by a Pintool station (Kalypsys, San Diego, CA), followed by addition of 1 uL of 1-alpha, 25-Dihydroxy Vitamin D3 (3 nM, final concentration in the wells) using a Bioraptr Flying Reagent Dispenser (FRD) workstation (Beckman Coulter, Indianapolis, IN). The plates were incubated at 37C and 5% CO2 for 16 h, and then 1 uL of LiveBLAzerTM B/G FRET substrate was added using a Bioraptr FRD. The plates were incubated at room temperature for 2 h and fluorescence intensity was measured by an Envision plate reader (PerkinElmer, Shelton, CT). For cell viability readout that measures cytotoxicity, 3 ul/well of CellTiter-Glo reagent was added into the assay plates using a Bioraptr FRD. After 30 min incubation at room temperature, the luminescence intensity in the plates was measured using a ViewLux plate reader (PerkinElmer).
# % is set by controls: 0 for no effect and ±100 for the full control effect.
Structure (SMILES),outcome,"viability change, negative = cytotoxic [%]"
CC(C)[C@@H]1CC[C@@H](C)C[C@H]1O,inactive,–
NC(=O)c1ccccc1O,inactive,–
CCCC(O)C(CC)CO (stereo not given),inactive,–
C1N2CN3CN1CN(C2)C3,inactive,–
NC(=O)c1cnccn1,inactive,–
O=C(C1CCCCC1)N1CC(=O)N2CCc3ccccc3C2C1 (stereo not given),inactive,–
CC(O)CO (stereo not given),inactive,–
c1ccc2[nH]ccc2c1,inactive,–
O=C(O)C(=O)O,inactive,–
CC(C)(Oc1ccc(C2CC2(Cl)Cl)cc1)C(=O)O (stereo not given),inactive,–
O=C(O)c1cccnc1,inactive,–
O=C1CN(/N=C/c2ccc([N+](=O)[O-])o2)C(=O)N1,–,7.67
Cc1ccc(O)cc1,inactive,–
OCCc1ccccc1,inactive,–
CCCC(CCC)C(=O)O,inactive,–
Oc1ccc(/C=C/c2cc(O)cc(O)c2)cc1,inactive,–
NC(N)=O,inactive,–
O=C(O)CS,inactive,–
O=C(O)c1[nH]n(-c2ccc(S(=O)(=O)O)cc2)c(=O)c1N=Nc1ccc(S(=O)(=O)O)cc1,inactive,–
CCOc1ccc(NC(=O)CC(C)O)cc1 (stereo not given),inactive,–

Structure (SMILES),outcome,"viability change, negative = cytotoxic [%]"
Cc1ccc(S(=O)(=O)NC(=O)NN2CCCCCC2)cc1,inactive,–
O=C(O)CCC(=O)O,inactive,–
CCCCOC(=O)CC(CC(=O)OCCCC)(OC(C)=O)C(=O)OCCCC,inactive,–
O=C(O)CCCCCCCC(=O)O,inactive,–
NC(N)=NC(=O)c1nc(Cl)c(N)nc1N,inactive,–
NC(=O)NC1NC(=O)NC1=O (stereo not given),inactive,–
CC(=O)Nc1nnc(S(N)(=O)=O)s1,inactive,–
O=C(c1ccccc1)c1ccccc1,inactive,–
COc1c2occc2cc2ccc(=O)oc12,inactive,–
CCCCCCCCCCCCCCCC(=O)O,inactive,–
O=C(c1ccccc1)C(O)c1ccccc1 (stereo not given),inactive,–
Nc1ccc(C(=O)O)cc1,inactive,–
O=S(=O)(O)NC1CCCCC1,inactive,–
O=C(O)c1cccc([N+](=O)[O-])c1,inactive,–
O=c1ccc2ccccc2o1,inactive,–
OC(Cn1cncn1)(Cn1cncn1)c1ccc(F)cc1F,inactive,–
Nc1ccc(S(=O)(=O)c2ccc(N)cc2)cc1,–,2.75
Cc1cc(=O)[nH]c(=S)[nH]1,inactive,–
O=C(O)c1cc(N=Nc2ccc(S(=O)(=O)Nc3ccccn3)cc2)ccc1O,inactive,–
O=C(O)CCCCC(=O)O,inactive,–
